Calls of active or inactive are those of the source.
Columns and labels:
[1] = tested on: Plasmodium falciparum Sir2 (PF13_0152, Sir2A); assay: pfSir2 binders on small-molecule microarrays, primary screen, biochemical, small-molecule microarray, 635 nm fluorescence (AID 1098); conditions: small-molecule microarray binding, fluorescence 635 nm; higher = more signal;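 note: score merges spot fluorescence intensity with its signal-to-noise ratio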
[2] = small-molecule microarray binders of probe aDKK1, primary screen, biochemical, biotinylated probe, 635/667 nm fluorescence (AID 1099); conditions: higher = more signal;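 note: score merges 667nm spot fluorescence with signal to noise across triplicate slides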
[3] = small-molecule microarray binders of probe aCHRDL2, primary screen, biochemical, biotinylated probe, 635/667 nm fluorescence (AID 1100); conditions: higher = more signal
[4] = splicing luciferase reporter signal modulators, primary screen, spliceosome inhibition project, cell-based, HEK293, splice +/- reporter (AID 1101); conditions: luminescence, 24 h, higher = more signal, called active from +8 up or from −8 down;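 note: HEK293 cells carrying a splicing-competent luciferase reporter gene; test concentration not given here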
[5] = target: Fibroblast growth factor 10 (Homo sapiens) (UniProt O15520); assay: FGF10 binders on small-molecule microarrays, primary screen, biochemical, small-molecule microarray, 635 nm fluorescence (AID 1102); conditions: FGF10 binding, fluorescence 635 nm, higher = more signal
Sequence of Fibroblast growth factor 10 (Homo sapiens) (O15520 whole entry, looked up): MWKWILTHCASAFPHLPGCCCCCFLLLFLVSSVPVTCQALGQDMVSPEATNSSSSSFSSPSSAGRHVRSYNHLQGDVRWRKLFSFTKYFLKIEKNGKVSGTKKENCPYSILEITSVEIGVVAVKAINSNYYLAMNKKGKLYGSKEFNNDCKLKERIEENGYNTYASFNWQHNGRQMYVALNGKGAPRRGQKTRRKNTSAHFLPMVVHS

[6] = tested on: glycogen synthase kinase-3 (GSK3A per assay name; protocol says GSK3B); assay: GSK3 binders on small-molecule microarrays, primary screen, biochemical, small-molecule microarray, 635 nm fluorescence, GSK3A (AID 1103); conditions: small-molecule microarray binding, fluorescence 635 nm; higher = more signal; note: the record names both GSK3A and GSK3B
[7] = target: Epidermal growth factor receptor (Homo sapiens) (UniProt P00533); assay: EGFR binders on small-molecule microarrays, primary screen, biochemical, small-molecule microarray, 635 nm fluorescence (AID 1104); conditions: EGFR binding, higher = more signal;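 note: score merges 667 nm emission intensity with spot signal to noise over triplicate slides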
Sequence of Epidermal growth factor receptor (Homo sapiens) (P00533 whole entry, looked up): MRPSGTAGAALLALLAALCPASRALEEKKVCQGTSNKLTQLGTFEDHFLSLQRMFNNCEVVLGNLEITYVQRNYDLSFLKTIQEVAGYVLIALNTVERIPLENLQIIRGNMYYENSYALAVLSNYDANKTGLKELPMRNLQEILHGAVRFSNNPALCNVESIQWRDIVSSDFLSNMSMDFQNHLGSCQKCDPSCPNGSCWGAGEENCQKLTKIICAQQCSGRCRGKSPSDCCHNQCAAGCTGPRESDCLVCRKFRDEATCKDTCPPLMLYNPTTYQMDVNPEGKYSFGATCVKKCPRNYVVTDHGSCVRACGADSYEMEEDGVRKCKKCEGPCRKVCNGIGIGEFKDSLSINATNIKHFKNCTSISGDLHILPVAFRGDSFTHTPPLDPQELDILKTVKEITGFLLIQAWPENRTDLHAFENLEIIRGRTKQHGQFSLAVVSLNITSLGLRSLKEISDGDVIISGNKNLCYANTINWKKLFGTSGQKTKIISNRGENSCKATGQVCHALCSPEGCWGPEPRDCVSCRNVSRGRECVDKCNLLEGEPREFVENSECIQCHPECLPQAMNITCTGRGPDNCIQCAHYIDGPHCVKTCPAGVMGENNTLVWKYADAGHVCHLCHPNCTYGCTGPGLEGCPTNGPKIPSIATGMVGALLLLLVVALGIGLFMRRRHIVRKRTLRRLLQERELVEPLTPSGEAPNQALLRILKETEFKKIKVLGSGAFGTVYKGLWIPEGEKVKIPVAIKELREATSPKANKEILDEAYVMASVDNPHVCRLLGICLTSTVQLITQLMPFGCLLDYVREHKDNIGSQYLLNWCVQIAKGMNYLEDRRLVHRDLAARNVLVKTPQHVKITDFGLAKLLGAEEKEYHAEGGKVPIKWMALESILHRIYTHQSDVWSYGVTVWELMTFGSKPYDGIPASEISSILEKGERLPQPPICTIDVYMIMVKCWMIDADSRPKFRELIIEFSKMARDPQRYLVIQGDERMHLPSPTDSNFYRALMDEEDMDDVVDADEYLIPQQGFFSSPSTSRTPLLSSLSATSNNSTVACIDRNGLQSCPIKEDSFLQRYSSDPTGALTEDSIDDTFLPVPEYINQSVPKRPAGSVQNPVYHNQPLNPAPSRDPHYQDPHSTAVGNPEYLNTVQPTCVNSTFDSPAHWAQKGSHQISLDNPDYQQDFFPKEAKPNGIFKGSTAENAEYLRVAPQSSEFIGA

[8] = target: Follistatin-related protein 3 (Homo sapiens) (UniProt O95633); assay: FSTL3 binders on small-molecule microarrays, primary screen, biochemical, small-molecule microarray, 635 nm fluorescence (AID 1105); conditions: FSTL3 binding, higher = more signal;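 note: score merges emission near 667 nm and signal to noise per printed spot across three slides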
Sequence of Follistatin-related protein 3 (Homo sapiens) (O95633 whole entry, looked up): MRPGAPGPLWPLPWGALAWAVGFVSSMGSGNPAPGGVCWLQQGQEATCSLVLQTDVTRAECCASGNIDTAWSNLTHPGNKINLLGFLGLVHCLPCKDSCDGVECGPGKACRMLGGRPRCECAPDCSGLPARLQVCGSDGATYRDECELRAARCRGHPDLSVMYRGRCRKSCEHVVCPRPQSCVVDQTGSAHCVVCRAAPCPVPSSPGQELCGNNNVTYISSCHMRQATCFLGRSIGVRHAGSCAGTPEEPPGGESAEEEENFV

[9] = target: Dickkopf-related protein 1 (Homo sapiens) (UniProt O94907); assay: DKK1 binders on small-molecule microarrays, primary screen, biochemical, small-molecule microarray, 635 nm fluorescence scan (AID 1106); conditions: DKK1 binding, higher = more signal;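 note: score merges emission near 667 nm with signal to noise over three replicate slides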
Sequence of Dickkopf-related protein 1 (Homo sapiens) (O94907 whole entry, looked up): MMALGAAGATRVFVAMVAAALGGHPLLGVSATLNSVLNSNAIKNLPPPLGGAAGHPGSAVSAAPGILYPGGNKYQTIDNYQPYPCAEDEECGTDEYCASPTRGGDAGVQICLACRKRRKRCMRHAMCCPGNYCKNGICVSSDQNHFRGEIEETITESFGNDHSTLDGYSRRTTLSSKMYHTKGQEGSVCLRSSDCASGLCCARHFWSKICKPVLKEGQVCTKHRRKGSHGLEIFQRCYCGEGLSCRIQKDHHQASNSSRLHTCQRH

[10] = tested on: Inhibin beta A chain (activin A); assay: INHBA (activin A) binders on microarrays, primary screen, biochemical, small-molecule microarray, 635 nm fluorescence scan (AID 1107); conditions: small-molecule microarray binding, higher = more signal;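 note: mouse activin A protein probed at 4.33 µg/mL on printed slides; score merges bound-protein fluorescence near 667 nm with spot signal-to-noise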
[11] = tested on: Human papillomavirus type 1a protein E7 (residues 44-93); assay: HPV1a E7 fragment binders on microarrays, primary screen, biochemical, small-molecule microarray, residues 44-93, 635 nm fluorescence (AID 1108); conditions: small-molecule microarray binding, fluorescence 635 nm; higher = more signal;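 note: E7 fragment applied at 1 µg/mL in TBST for 1 h at 4 C; score combines spot fluorescence with its signal to noise ratio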
[12] = modulators of HCV replicon luciferase signal, primary screen, HCV replication inhibitor project, Huh7 cells, luciferase reporter (AID 1109); conditions: 48 h, higher = more signal;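 note: huh7 hepatoma cells harbouring a luciferase neomycin HCV replicon reporter; luciferase luminescence as measure of HCV replicon replication; test concentration not given here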
[13] = target: Left-right determination factor 2 (Homo sapiens) (UniProt O00292); assay: LEFTY2 binders on small-molecule microarrays, primary screen, biochemical, small-molecule microarray, 635 nm fluorescence scan (AID 1110); conditions: LEFTY2 binding, higher = more signal
Sequence of Left-right determination factor 2 (Homo sapiens) (O00292 whole entry, looked up): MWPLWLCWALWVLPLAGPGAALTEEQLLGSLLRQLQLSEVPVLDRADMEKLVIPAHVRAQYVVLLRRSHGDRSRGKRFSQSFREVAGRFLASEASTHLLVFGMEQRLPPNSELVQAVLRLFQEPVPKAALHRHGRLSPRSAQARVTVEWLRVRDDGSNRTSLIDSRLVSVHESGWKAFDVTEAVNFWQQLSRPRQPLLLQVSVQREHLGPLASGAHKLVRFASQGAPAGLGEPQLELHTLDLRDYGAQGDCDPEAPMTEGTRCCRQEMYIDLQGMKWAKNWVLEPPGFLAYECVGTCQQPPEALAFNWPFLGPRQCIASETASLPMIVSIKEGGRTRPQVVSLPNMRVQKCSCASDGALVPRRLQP

[14] = target: Calmodulin-1 (Homo sapiens) (UniProt P0DP23); assay: CALM1 binders on microarrays, EGTA buffer, profiling panel, biochemical, small-molecule microarray, Cy5-labelled CALM1 (AID 1111); conditions: Cy5-CALM1 binding fluorescence, higher = more signal;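 note: labelled calmodulin applied in Tris saline Tween buffer holding calcium plus EGTA and DTT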
[15] = target: Calmodulin-1 (Homo sapiens) (UniProt P0DP23); assay: calcium-bound CALM1 binders on microarrays, profiling panel, artefact control for SMM control-protein annotation, biochemical, small-molecule microarray, Cy5-labelled CALM1, plus calcium (AID 1112); conditions: Cy5-CALM1 binding fluorescence, higher = more signal;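 note: score merges spot fluorescence with signal to noise from triplicate slides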
[16] = small-molecule microarray binders of probe aWnt5a, primary screen, biochemical, biotinylated probe, 635/667 nm fluorescence (AID 1113); conditions: higher = more signal;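 note: score merges 667 nm fluorescence intensity with signal-to-noise per printed feature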
[17] = small-molecule microarray binders of probe aShh, primary screen, biochemical, biotinylated probe, 635/667 nm fluorescence (AID 1114); conditions: higher = more signal;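 note: probe is biotin-labelled aShh protein from a stem cell growth factor screen; measures binding of labelled protein to compounds printed on the slide; score merges feature fluorescence at 667 nm with signal-to-noise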
[18] = small-molecule microarray binders of probe aNog, primary screen, biochemical, biotinylated probe, 635/667 nm fluorescence (AID 1115); conditions: higher = more signal;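 note: probe is biotinylated aNog protein used at 0.15 µg/mL for 1 h at 4 C; z-score combines 667 nm fluorescence of each spot with its signal to noise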
[19] = target: Torsin-1A-interacting protein 1 (Homo sapiens) (UniProt Q5JTV8); assay: LAP1 binders from COS7 cell lysate, primary screen, small-molecule microarray, 635/667 nm fluorescence (AID 1116); conditions: COS7-hLAP1 lysate binding, 635 nm fluorescence, higher = more signal
Sequence of Torsin-1A-interacting protein 1 (Homo sapiens) (Q5JTV8 whole entry, looked up): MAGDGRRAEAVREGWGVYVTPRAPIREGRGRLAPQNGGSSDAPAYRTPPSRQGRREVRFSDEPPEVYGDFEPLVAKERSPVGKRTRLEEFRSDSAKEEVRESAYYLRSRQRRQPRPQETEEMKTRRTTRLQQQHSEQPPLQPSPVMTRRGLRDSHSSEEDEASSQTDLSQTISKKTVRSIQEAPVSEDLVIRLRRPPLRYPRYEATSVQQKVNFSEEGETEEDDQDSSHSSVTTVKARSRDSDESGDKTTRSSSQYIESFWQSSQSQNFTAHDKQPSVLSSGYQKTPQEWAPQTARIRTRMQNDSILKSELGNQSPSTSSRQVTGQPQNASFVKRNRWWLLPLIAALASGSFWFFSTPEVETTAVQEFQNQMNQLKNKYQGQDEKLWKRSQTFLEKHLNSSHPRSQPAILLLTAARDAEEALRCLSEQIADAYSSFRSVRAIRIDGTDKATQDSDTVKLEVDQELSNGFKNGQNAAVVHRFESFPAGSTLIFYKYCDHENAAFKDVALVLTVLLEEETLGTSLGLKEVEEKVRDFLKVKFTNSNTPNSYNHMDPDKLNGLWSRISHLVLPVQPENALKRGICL

[20] = target: Alpha-bungarotoxin (Bungarus multicinctus) (UniProt P60615); assay: alpha-bungarotoxin binders on microarray, profiling panel, artefact control for SMM control protein annotation, biochemical, small-molecule microarray, Alexa647 label, 635/667 nm fluorescence (AID 1117); conditions: alpha-BTX-A647 binding fluorescence, higher = more signal
Sequence of Alpha-bungarotoxin (Bungarus multicinctus) (P60615 whole entry, looked up): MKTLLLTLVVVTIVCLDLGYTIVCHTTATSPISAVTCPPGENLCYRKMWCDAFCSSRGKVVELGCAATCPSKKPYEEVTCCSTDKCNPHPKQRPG

Structure (SMILES) | composite z-score [1] | composite z-score [2] | composite z-score [3] | z-score [4] | composite z-score [5] | composite z-score [6] | composite z-score [7] | composite z-score [8] | composite z-score [9] | composite z-score [10] | composite z-score [11] | z-score [12] | composite z-score [13] | composite z-score [14] | composite z-score [15] | composite z-score [16] | composite z-score [17] | composite z-score [18] | composite z-score [19] | composite z-score [20]
CCOC(=O)C[C@H]1[C@H](OC(=O)c2cc3ccccc3oc2=O)[C@@H](NC(=O)CC(C)C)c2cc(OCCCO)ccc2N1C(=O)c1ccccc1 | 0.0288 | -0.179 | -0.428 | -1.04 (inactive) | 0.644 | 0.53 | 0.393 | 0.358 | 0.371 | -0.0294 | 0.886 | 0.186 | 0.371 | -0.299 | -0.543 | 0.0317 | -0.0011 | 0.819 | 0.124 | 1.06
O=C1N(CCS(=O)(=O)c2ccccc2)c2ccccc2[C@@H]2OC(c3ccc(OCCCO)cc3)=N[C@]12Cc1ccccc1 | 1.49 | 0.0733 | 0.393 | -0.917 (inactive) | 0.379 | 1.28 | 0.542 | 1.29 | 0.432 | 0.995 | 1.34 | -1.94 | 0.248 | 0.835 | -0.387 | -0.124 | -0.24 | -0.12 | 0.309 | 1.32
COc1ccc(-c2cc3c(c(Cc4ccccc4)n2)[Si](C(C)C)(C(C)C)OC3)cn1 | 0.409 | 0.0847 | -0.386 | -0.267 (inactive) | -0.156 | -0.949 | 0.343 | -0.139 | 0.085 | 0.256 | -0.864 | -0.421 | -0.0979 | -0.646 | 0.0817 | -0.13 | -0.0849 | -0.0855 | -0.0516 | -0.26
C=CCN1Cc2ccccc2[C@@H]2OC(c3ccc(OCCCO)cc3)=N[C@]2(CCS(=O)(=O)c2ccccc2)C1=O | 1.53 | 0.205 | 0.825 | 0.211 (inactive) | 1.4 | 1.32 | 1.01 | 1.43 | 1.41 | 1.1 | 1.33 | -1.48 | 0.954 | 0.804 | -0.321 | -0.0009 | 0.377 | 0.714 | 1.58 | 1.42
Cc1ccc(S[C@]2(C(=O)NCC(C)C)CC(=O)N(Cc3cc(C(F)(F)F)cc(C(F)(F)F)c3)[C@@H]2c2ccc(CO)cc2)cc1 | 0.889 | 0.209 | 0.736 | 0.585 (inactive) | -0.417 | -0.725 | -1.25 | -0.634 | -0.326 | 0.96 | -0.716 | -0.297 | -0.419 | -0.909 | -0.468 | 0.168 | -0.153 | -0.468 | 0.489 | -0.0201
O=C1C2C=CC(C(O)c3ccc(F)cc3)N(Nc3ccc([N+](=O)[O-])cc3)C2C(=O)N1c1ccccc1 (stereo not given) | 1.38 | 0.343 | 0.839 | 0.516 (inactive) | 0.638 | 1.07 | -0.125 | 0.558 | -0.272 | 0.556 | 0.883 | -1.03 | -0.424 | 1.76 | 0.554 | 0.155 | 0.294 | 0.0676 | 0.733 | 1.76
COCCCNC(=O)[C@@]1(Cc2ccccc2)N=C(c2ccc(OCCCO)cc2)O[C@H]1c1ccccc1CN=[N+]=[N-] | 0.47 | 1.09 | 1.32 | -0.469 (inactive) | 0.807 | 1.28 | -0.105 | 0.859 | -0.172 | 0.384 | 0.596 | -2.86 | 0.0508 | 2.14 | 0.451 | 0.0445 | 0.496 | 1.36 | 2.35 | 2.23
COCCOC(=O)N1C(=O)[C@@]2(c3cc(C#CC4=CCCCC4)ccc31)[C@H](c1ccc(OCCO)cc1)N1[C@H](c3ccccc3)[C@H](c3ccccc3)OC(=O)[C@H]1[C@@H]2C(=O)N1CCc2cc(OC)c(OC)cc2C1 | 0.774 | 0.645 | 0.538 | -0.992 (inactive) | 1.09 | 1.3 | 0.707 | 1.39 | 1.13 | 0.942 | 1.24 | -0.829 | 1 | 0.933 | 0.43 | 0.139 | 0.0611 | 0.121 | 1.71 | 0.595
O=C(O)C1N=C(c2ccc(OCCCO)cc2)N(c2ccccc2)O1 (stereo not given) | 0.524 | 0.187 | 0.391 | -0.303 (inactive) | 1.22 | 0.472 | 0.327 | 0.285 | -0.0405 | 0.712 | 1.13 | -0.643 | 0.509 | 0.37 | -0.218 | -0.0478 | -0.0769 | -0.402 | 0.435 | 0.447
COc1ccccc1CN1C(=O)c2ccccc2[C@@]2(Cc3ccccc3N(CCCN(C)C)C2=O)[C@@H]1c1ccc(CO)cc1 | 0.269 | -0.169 | -0.649 | -0.706 (inactive) | 0.165 | 0.0081 | 0.237 | 0.76 | 1.05 | 1.19 | -0.0362 | -1.86 | 0.524 | -0.0574 | -0.688 | -0.165 | -0.282 | -0.273 | 0.0163 | -0.94
COCCOC(=O)N1C(=O)[C@@]2(c3cc(C#CC4(O)CCCCCC4)ccc31)[C@H](C(=O)Nc1nc3ccccc3s1)[C@H]1C(=O)O[C@H](c3ccccc3)[C@H](c3ccccc3)N1[C@@H]2c1ccc(OCCO)cc1 | 1.28 | 0.0895 | 0.0903 | -0.426 (inactive) | 1.25 | 1.3 | 0.583 | 1.37 | 0.84 | 0.8 | 1.31 | -2.33 | 0.726 | 0.693 | -0.271 | -0.169 | 0.138 | 0.0824 | -0.105 | 1.21
